From the supplement of paper PMC8975748 come the findings set out here.

Counter-ions that a name gives are not always drawn.

This experiment deals with Saccharomyces cerevisiae BY4741 SeMeCo community. The experiment in a line: z-score of subpopulation abundance vs DMSO median, subpopulation auxotrophic for U; higher = larger share of this subpopulation than in DMSO controls. The settings on record: 10 µM; 24 h; SM minimal medium; subpopulation (auxotrophy): U. The method, boiled down: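 Scoring was based on each subpopulation's abundance, expressed as a z-score against the vehicle-well median. A Saccharomyces cerevisiae BY4741 community with four plasmids, each restoring one auxotrophy and encoding a distinct fluorescent protein, was pre-grown overnight to OD600 1.0, diluted to 0.3, and added at 70 µl to 384-well plates acoustically predosed with library drugs (10 µM final). It then grew 24 h in minimal SM medium before paraformaldehyde fixation and automated confocal microscopy, with single-auxotroph fluorescent strains setting thresholds and autofluorescence correction.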
In the case of `C[C@]12CCC3=C4CCC(=O)C=C4CC[C@H]3[C@@H]1CC[C@@]2(O)CC#N` [Dienogest], the “z-score of subpopulation abundance” value was -0.87.

Regarding `C[N+]1(C)CCC(OC(=O)C(O)(c2ccccc2)C2CCCC2)C1` (stereo not drawn) [Glycopyrrolate], the “z-score of subpopulation abundance” value is 1.42.

On to `NCC[C@H](O)C(=O)N[C@@H]1C[C@H](N)[C@@H](O[C@H]2O[C@H](CN)[C@@H](O)[C@H](O)[C@H]2O)[C@H](O)[C@H]1O[C@H]1O[C@H](CO)[C@@H](O)[C@H](N)[C@H]1O` [Amikacin disulfate], for which the “z-score of subpopulation abundance” value turned out to be 0.78.

With `CCCCCNC(=N)N/N=C/c1c[nH]c2ccc(OC)cc12` [Tegaserod Maleate], the “z-score of subpopulation abundance” value was -1.24.

Turning to `COc1ccc2cc3[n+](cc2c1OC)CCc1cc2c(cc1-3)OCO2` [Berberine Sulfate], the “z-score of subpopulation abundance” value amounted to 1.36.

As to `COC(=O)C1=C(C)NC(C)=C(C(=O)OC(C)(C)CN(C)CCC(c2ccccc2)c2ccccc2)C1c1cccc([N+](=O)[O-])c1` (stereo not drawn) [Lercanidipine hydrochloride], the “z-score of subpopulation abundance” value is -1.5.

In the case of `O=c1ccn(C2CC(O)C(CO)O2)c(=O)[nH]1` (stereo not drawn) [2-deoxyuridine], the “z-score of subpopulation abundance” value was -1.16.

Regarding `Nc1nc2[nH]cc(CCc3ccc(C(=O)N[C@@H](CCC(=O)O)C(=O)O)cc3)c2c(=O)[nH]1` [Pemetrexed Disodium Hydrate], the “z-score of subpopulation abundance” value was -1.03.
